Test results reported in PubChem BioAssay (EPA / NIEHS).
Inconclusive results are not listed. Active and inactive are the calls of the source. How the source made its calls, unless noted: active means hit-call score of the fitted dose curve at least 0.9, where 1 is the maximum; inactive means score below 0.9.

Columns and labels:
[1] = ATG_CRE_CIS: Attagene CIS-FACTORIAL HepG2 Assay for human cAMP Responsive Element (CRE) binding protein 3 (AID 2282926); conditions: HepG2 CRE cis-reporter, Attagene multiplexed mRNA; actives raise or lower the signal
Outline: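 Capillary electrophoresis of 6-FAM-labelled, HpaI-digested PCR products quantified reporter transcripts. These came from HepG2 transiently transfected with cis-element reporters and exposed to test chemicals for 24 hours, with DMSO defining baseline activity.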

[2] = biological target: Hepatocyte nuclear factor 3-beta (Homo sapiens) (UniProt Q9Y261); experiment: ATG_FoxA2_CIS: Attagene CIS-FACTORIAL HepG2 Assay for human Forkhead box A2 (FOXA2) (AID 2282942); conditions: HepG2 cis-reporter transcription factor activity, 24 h; actives raise or lower the signal
Hepatocyte nuclear factor 3-beta (Homo sapiens), sequence (Q9Y261 whole entry, looked up): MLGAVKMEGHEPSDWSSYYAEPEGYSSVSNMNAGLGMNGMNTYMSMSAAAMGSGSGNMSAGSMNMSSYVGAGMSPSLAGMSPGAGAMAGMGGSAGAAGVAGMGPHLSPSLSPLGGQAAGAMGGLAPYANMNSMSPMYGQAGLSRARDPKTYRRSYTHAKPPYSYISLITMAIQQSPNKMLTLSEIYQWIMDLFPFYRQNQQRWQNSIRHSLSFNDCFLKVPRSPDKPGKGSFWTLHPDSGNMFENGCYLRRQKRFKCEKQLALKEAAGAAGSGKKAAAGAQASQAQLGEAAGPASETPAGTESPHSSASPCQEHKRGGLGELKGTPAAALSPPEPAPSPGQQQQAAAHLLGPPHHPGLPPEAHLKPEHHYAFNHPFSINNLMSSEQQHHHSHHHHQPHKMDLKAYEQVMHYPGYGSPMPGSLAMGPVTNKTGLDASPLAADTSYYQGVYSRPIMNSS
Outline: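 Endogenous transcription factor activity was read in HepG2 cells carrying transiently transfected cis-promoter reporter units. After 24 h dosing, reporter mRNA was quantified by RT-PCR and capillary electrophoresis, and values fitted bidirectionally versus DMSO.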

[3] = ATG_M_32_CIS: Attagene CIS-FACTORIAL HepG2 Assay for M32 Transcription Factor (Internal Marker) (AID 2282949); conditions: HepG2 Attagene cis-factorial M32 reporter, mRNA; actives raise or lower the signal;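 further: background control marker of the multiplexed CIS panel rather than a real target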
Outline: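 HepG2 transfectants (cis-regulated reporter transcription units) dosed 24 h. Reporter mRNA by RT-PCR plus CE, analysed as gain or loss relative to DMSO.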

[4] = biological target: Hypoxia-inducible factor 1-alpha (Homo sapiens) (UniProt Q16665); experiment: ATG_HIF1a_CIS: Attagene CIS-FACTORIAL HepG2 Assay for human Hypoxia Inducible Factor 1 (HIF1A) (AID 2282951); conditions: HepG2 Attagene cis-factorial HIF1a reporter transcription; actives raise or lower the signal
Hypoxia-inducible factor 1-alpha (Homo sapiens), sequence (Q16665 whole entry, looked up): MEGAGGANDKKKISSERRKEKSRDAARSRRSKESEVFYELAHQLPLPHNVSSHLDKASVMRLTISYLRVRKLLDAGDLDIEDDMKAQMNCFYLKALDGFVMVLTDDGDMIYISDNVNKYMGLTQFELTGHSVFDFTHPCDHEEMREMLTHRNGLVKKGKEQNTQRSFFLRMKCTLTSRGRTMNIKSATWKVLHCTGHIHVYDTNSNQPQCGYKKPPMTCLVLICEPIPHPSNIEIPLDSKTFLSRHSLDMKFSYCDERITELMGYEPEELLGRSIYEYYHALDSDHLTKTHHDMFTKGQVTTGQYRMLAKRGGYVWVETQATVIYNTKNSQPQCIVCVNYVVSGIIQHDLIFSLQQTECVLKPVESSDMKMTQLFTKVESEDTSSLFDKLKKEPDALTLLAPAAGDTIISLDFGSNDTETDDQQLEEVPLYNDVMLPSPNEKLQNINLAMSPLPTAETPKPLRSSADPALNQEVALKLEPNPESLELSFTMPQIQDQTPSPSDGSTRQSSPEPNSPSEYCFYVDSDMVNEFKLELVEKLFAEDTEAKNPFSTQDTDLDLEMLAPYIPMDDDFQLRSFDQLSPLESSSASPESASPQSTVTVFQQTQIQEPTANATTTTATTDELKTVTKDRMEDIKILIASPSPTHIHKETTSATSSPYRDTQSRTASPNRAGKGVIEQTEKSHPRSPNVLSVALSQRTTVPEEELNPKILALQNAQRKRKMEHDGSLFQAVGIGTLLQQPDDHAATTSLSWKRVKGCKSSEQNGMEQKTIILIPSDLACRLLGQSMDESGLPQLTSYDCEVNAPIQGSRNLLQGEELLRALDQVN
Outline: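 Measures endogenous transcription-factor activity through cis-regulated reporter mRNA in HepG2. Cells dosed 24 h; transcripts quantified by RT-PCR with 6-FAM-labelled products separated by capillary electrophoresis; DMSO serves as negative control.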

[5] = biological target: Hepatocyte nuclear factor 6 (Homo sapiens) (UniProt Q9UBC0); experiment: ATG_HNF6_CIS: Attagene CIS-FACTORIAL HepG2 Assay for human Hepatocyte Nuclear Factor 6 (HNF6) (AID 2282952); conditions: HepG2 Attagene cis-factorial HNF6 reporter transcription; actives raise or lower the signal
Hepatocyte nuclear factor 6 (Homo sapiens), sequence (Q9UBC0 whole entry, looked up): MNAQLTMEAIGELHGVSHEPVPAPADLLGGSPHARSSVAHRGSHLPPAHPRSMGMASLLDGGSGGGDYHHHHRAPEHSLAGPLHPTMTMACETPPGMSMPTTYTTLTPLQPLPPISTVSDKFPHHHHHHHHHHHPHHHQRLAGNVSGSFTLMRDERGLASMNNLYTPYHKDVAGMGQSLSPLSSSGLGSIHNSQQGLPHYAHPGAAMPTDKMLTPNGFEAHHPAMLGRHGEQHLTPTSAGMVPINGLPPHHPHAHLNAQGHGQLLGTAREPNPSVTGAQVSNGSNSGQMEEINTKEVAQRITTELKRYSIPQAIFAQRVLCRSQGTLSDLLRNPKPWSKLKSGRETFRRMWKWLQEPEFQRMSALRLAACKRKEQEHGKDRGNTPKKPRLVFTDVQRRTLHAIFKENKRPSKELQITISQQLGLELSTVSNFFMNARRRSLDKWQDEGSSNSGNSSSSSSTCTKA
Outline: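 Activity values derive from bidirectional fitting against DMSO of reporter mRNA levels, measured by capillary electrophoresis of labelled RT-PCR products from HepG2 cells exposed 24 h.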

[6] = biological target: Heat shock factor protein 1 (Homo sapiens) (UniProt Q00613); experiment: ATG_HSE_CIS: Attagene CIS-FACTORIAL HepG2 Assay for human Heat Shock Transcription Factor 1 (HSE) (AID 2282953); conditions: HepG2 HSE cis-reporter, Attagene RNA transcription; actives raise or lower the signal
Heat shock factor protein 1 (Homo sapiens), sequence (Q00613 whole entry, looked up, the tested form may be a part): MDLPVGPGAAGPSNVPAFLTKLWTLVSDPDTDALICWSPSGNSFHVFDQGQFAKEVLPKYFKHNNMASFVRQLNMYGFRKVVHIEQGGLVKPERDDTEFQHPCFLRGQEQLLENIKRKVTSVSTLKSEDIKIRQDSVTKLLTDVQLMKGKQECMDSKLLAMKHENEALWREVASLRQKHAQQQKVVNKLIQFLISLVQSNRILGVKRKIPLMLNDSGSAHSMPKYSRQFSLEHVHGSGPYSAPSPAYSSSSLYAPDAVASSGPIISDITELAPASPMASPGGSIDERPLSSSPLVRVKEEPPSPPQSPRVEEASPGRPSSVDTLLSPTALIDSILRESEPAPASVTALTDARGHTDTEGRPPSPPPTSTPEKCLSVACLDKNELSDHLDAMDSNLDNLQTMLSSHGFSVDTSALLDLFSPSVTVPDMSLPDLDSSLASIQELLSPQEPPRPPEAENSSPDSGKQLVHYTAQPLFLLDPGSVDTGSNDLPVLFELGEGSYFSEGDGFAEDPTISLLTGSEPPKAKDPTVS
Outline: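 Read-out: fluorescence of reporter-specific RT-PCR fragments separated by capillary electrophoresis. HepG2 carrying transfected cis-element reporter units; 24 h dosing; activity fitted in both directions relative to DMSO baseline.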

[7] = ATG_RORE_CIS: Attagene CIS-FACTORIAL HepG2 Assay for human RAR-related Orphan Receptor Element (RORE) (AID 2282959); conditions: HepG2 Attagene cis-factorial RORE reporter, mRNA; actives raise or lower the signal
Outline: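 Cells were HepG2 carrying transfected cis-regulated reporter constructs, dosed for 24 hours. Total RNA was reverse-transcribed and reporter cDNA amplified, fluorescently labeled and sized by capillary electrophoresis. Activity was fitted bidirectionally relative to DMSO.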

[8] = ATG_TGFb_CIS: Attagene CIS-FACTORIAL HepG2 Assay for human Transforming Growth Factor (TGF) (AID 2282967); conditions: HepG2 Attagene CIS TGFb reporter, mRNA transcription; actives raise or lower the signal
Outline: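 Readout: fluorescently labeled reporter cDNA fragments resolved by capillary electrophoresis after RT-PCR. Transfected HepG2 cells dosed for 24 h; endogenous TF activity at TGFB1-linked cis element; gain or loss fitted relative to DMSO.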

[9] = biological target: X-box-binding protein 1 (Homo sapiens) (UniProt P17861); experiment: ATG_Xbp1_CIS: Attagene CIS-FACTORIAL HepG2 Assay for human X-box Binding Protein 1 (XBP1) (AID 2282972); conditions: HepG2 XBP1 cis-element reporter, Attagene multiplex; actives raise or lower the signal
X-box-binding protein 1 (Homo sapiens), sequence (P17861 whole entry, looked up): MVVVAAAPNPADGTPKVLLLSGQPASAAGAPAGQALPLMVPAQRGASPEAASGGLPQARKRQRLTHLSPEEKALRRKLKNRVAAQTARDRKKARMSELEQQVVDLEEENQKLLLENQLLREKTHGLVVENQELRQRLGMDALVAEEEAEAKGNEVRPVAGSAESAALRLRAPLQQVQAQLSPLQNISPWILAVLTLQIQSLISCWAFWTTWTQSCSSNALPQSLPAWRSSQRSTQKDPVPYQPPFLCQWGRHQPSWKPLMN
Outline: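 Human hepatoma HepG2, cis-element reporter system, 24 h treatment; mRNA quantified by RT-PCR/CE fluorescence; fit relative to DMSO.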

[10] = ATG_M_32_TRANS: Attagene TRANS-FACTORIAL HepG2 Assay for M32 Transcription Factor (Internal Marker) (AID 2282984; active means hit-call score of the fitted dose curve at least 0.9, where 1 is the maximum;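 further: transcript level of a background control reporter unit measured by RT-PCR and capillary electrophoresis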); conditions: HepG2 Attagene TRANS M32 internal marker reporter
Outline: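 After 24 h dosing of transfected HepG2 cells, total RNA was reverse-transcribed, reporter sequences PCR-amplified, 6-FAM labelled by primer extension and HpaI-digested before capillary electrophoresis. Signal increase over DMSO was fitted.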

[11] = biological target: Transcriptional activator Myb (Homo sapiens) (UniProt P10242); experiment: ATG_Myb_CIS: Attagene CIS-FACTORIAL HepG2 Assay for human Myeloblastosis (Myb) Proto-Oncogene Transcription Factor (AID 2282986); conditions: HepG2 Attagene CIS-FACTORIAL Myb reporter transcription; actives raise or lower the signal
Transcriptional activator Myb (Homo sapiens), sequence (P10242 whole entry, looked up): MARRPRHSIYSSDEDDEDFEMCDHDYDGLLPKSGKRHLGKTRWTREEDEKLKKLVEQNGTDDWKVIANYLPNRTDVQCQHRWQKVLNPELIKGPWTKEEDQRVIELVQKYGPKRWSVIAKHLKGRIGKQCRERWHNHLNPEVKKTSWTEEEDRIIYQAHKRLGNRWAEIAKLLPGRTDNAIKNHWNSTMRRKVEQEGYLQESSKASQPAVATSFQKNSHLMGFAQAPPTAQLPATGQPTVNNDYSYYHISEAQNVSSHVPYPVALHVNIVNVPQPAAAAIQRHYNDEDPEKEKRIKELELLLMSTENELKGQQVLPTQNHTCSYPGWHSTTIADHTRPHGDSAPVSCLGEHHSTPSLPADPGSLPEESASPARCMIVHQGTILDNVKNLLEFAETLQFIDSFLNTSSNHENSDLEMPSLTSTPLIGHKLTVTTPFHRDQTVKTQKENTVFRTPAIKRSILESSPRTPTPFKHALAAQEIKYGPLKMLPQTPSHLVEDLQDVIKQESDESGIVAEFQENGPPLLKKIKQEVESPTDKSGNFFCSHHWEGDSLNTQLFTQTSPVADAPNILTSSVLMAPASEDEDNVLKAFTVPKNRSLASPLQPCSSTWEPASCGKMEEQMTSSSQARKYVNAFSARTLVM
Outline: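 Steps: transfect HepG2 with cis-regulated reporter units; dose with chemical for 24 h; isolate RNA, reverse-transcribe, PCR-amplify and FAM-label reporter sequences; digest with HpaI; resolve by capillary electrophoresis. Activity fitted in both directions relative to DMSO.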

[12] = biological target: Nuclear respiratory factor 1 (Homo sapiens) (UniProt Q16656); experiment: ATG_NRF1_CIS: Attagene CIS-FACTORIAL HepG2 Assay for human Nuclear Respiratory Factor 1 (NRF1) Orphan Gene (AID 2282987); conditions: HepG2 NRF1 cis-element reporter, Attagene multiplex; actives raise or lower the signal
Nuclear respiratory factor 1 (Homo sapiens), sequence (Q16656 whole entry, looked up, the tested form may be a part): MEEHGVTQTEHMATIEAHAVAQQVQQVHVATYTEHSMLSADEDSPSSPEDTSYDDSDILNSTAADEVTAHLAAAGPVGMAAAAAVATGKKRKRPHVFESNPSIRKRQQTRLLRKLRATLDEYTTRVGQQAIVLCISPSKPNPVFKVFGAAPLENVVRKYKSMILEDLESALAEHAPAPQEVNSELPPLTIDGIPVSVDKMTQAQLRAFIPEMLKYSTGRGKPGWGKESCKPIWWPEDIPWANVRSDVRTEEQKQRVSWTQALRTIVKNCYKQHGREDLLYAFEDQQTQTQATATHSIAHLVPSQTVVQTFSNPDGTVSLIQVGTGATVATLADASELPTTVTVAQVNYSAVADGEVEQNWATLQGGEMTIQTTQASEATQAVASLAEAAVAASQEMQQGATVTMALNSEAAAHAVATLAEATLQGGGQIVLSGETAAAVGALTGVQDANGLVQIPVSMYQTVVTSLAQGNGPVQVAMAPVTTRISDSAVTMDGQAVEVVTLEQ
Outline: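 Fluorescence intensity of labelled reporter cDNA fragments, resolved by capillary electrophoresis, served as readout for NRF1 cis-element activity. Transiently transfected HepG2 cells were dosed for 24 hours; activity in either direction was fitted against DMSO negative control.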

[13] = ATG_NFI_CIS: Attagene CIS-FACTORIAL HepG2 Assay for human Nuclear Factor I (NFI) (AID 2282989); conditions: HepG2 cis-regulatory reporter, NFI response element transcription; actives raise or lower the signal
Outline: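 Read-out: reporter mRNA via RT-PCR plus capillary electrophoresis with fluorescence detection. Transiently transfected HepG2 (endogenous TF activity on cis promoters), 24 h compound exposure; gain or loss of signal fitted against DMSO.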

[14] = biological target: Myc proto-oncogene protein (Homo sapiens) (UniProt P01106); experiment: ATG_Myc_CIS: Attagene CIS-FACTORIAL HepG2 Assay for human Myelocytomatosis (Myc) Proto-Oncogene Transcription Factor (AID 2282990); conditions: HepG2, Attagene cis-reporter transcription factor activity; actives raise or lower the signal
Myc proto-oncogene protein (Homo sapiens), sequence (P01106 whole entry, looked up): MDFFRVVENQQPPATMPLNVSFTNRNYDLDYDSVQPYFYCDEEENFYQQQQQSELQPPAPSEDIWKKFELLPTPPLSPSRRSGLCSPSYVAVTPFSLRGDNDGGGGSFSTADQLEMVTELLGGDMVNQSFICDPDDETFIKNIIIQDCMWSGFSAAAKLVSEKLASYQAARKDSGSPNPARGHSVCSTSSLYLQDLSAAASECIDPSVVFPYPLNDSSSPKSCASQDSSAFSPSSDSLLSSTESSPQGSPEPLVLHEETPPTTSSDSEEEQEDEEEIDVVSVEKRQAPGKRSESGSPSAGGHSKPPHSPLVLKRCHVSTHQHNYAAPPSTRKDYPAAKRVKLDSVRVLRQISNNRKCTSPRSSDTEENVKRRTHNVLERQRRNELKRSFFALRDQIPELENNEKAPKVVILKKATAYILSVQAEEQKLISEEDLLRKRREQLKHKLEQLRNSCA
Outline: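 HepG2 cells transiently transfected with multiple cis-promoter-driven reporter transcription units, so endogenous TF activity is read. After 24 h compound exposure, reporter mRNA was quantified by RT-PCR, 6-FAM labelling, HpaI digestion and capillary electrophoresis; bidirectional fit versus DMSO.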

[15] = ATG_NF_kB_CIS: Attagene CIS-FACTORIAL HepG2 Assay for human Nuclear Factor Kappa B (NF-kB) (AID 2282991); conditions: HepG2 Attagene cis-factorial NF-kB reporter mRNA; actives raise or lower the signal
Outline: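 Endogenous transcription factor activity in HepG2 was captured via cis-regulated reporter constructs; after 24 h dosing, reporter mRNA was reverse-transcribed, amplified, fluorescently labelled and sized by capillary electrophoresis, with activity fitted bidirectionally relative to DMSO.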

[16] = ATG_NRF2_ARE_CIS: Attagene CIS-FACTORIAL HepG2 Assay for human Nuclear Factor Erythroid 2 Related Factor 2 (NFR2) response to Antioxidant Response Elements (ARE) (AID 2282992); conditions: HepG2 Attagene ARE/NRF2 reporter, transcription factor activity; actives raise or lower the signal
Outline: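 Fluorescence intensity of reporter-specific cDNA fragments, separated by capillary electrophoresis, reflects mRNA induction in transfected HepG2 cells at 24 h. Activity is fitted bidirectionally, DMSO serving as baseline.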

[17] = biological target: Cellular tumor antigen p53 (Homo sapiens) (UniProt P04637); experiment: ATG_p53_CIS: Attagene CIS-FACTORIAL HepG2 Assay for human p53 Transcription Factor (AID 2282994); conditions: HepG2 p53 cis-element reporter, Attagene mRNA; actives raise or lower the signal
Cellular tumor antigen p53 (Homo sapiens), sequence (P04637 whole entry, looked up): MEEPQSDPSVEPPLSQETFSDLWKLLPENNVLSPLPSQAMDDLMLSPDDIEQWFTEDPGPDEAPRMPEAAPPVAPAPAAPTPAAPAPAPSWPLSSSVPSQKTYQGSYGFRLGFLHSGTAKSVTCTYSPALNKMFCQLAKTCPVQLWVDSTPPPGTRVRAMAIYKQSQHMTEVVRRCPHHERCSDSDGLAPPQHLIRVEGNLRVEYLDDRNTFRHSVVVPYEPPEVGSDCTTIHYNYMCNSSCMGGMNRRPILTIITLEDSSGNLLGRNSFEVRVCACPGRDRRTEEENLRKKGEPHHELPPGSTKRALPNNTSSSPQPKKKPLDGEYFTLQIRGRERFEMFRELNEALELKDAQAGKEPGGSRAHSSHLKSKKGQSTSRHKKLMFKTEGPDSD
Outline: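 Transiently transfected HepG2 (multiple cis reporter transcription units); exposure 24 h; reporter RNA via RT-PCR, 6-FAM extension, 2 h HpaI digest at 37 C, CE detection; DMSO baseline.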

[18] = biological target: Nuclear receptor subfamily 1 group I member 2 (Homo sapiens) (UniProt O75469); experiment: ATG_PXR_TRANS: Attagene TRANS-FACTORIAL HepG2 Assay for human Pregnane X Receptor (PXR) (AID 2283008; active means hit-call score of the fitted dose curve at least 0.9, where 1 is the maximum)
Nuclear receptor subfamily 1 group I member 2 (Homo sapiens), sequence (O75469 whole entry, looked up, the tested form may be a part): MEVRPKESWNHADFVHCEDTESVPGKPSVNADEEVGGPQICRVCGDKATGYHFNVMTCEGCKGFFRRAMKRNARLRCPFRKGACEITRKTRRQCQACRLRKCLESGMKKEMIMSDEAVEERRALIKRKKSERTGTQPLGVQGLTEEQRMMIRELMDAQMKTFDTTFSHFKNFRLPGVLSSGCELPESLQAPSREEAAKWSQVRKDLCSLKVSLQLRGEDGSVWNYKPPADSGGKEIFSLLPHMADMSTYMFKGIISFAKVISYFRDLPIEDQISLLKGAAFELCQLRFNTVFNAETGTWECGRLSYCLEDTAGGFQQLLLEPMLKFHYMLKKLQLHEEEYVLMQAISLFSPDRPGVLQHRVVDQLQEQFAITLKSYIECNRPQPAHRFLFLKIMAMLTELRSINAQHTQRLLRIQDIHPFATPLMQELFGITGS
Outline: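 Transient HepG2 transfectants carrying multiplexed reporter transcription units; PXR activity read through a Gal4 chimera. 24 h exposure. RT-PCR/CE fluorescence; upward curve fit referenced to DMSO.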

[19] = ATG_XTT_Cytotoxicity: Cytotoxicity Assessment in the Attagene TRANS-FACTORIAL HepG2 Assay (AID 2283584; active means hit-call score of the fitted dose curve at least 0.9, where 1 is the maximum)
Outline: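 HepG2 human liver cells, transiently transfected with multiple GAL4-UAS reporter units, were dosed and read at 24 h by XTT as cell number. Loss of signal was fitted relative to DMSO negative control baseline.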

[20] = ATG_TAL_CIS: Attagene CIS-FACTORIAL HepG2 Assay for human TAL Basal Promoter (AID 2282966); conditions: HepG2 Attagene cis-factorial TAL promoter reporter; actives raise or lower the signal;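 further: background control endpoint measuring basal TAL promoter reporter mRNA not a specific factor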
Outline: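 Transiently transfected HepG2 (cis-regulated reporter units), 24 h treatment, mRNA read by fluorescent CE after RT-PCR; bidirectional fit, DMSO baseline.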

Measured: AC50

CC(C)COP(=O)(OCC(C)C)OCC(C)C
active: [16] 37 µM | [18] 1.52 µM
not listed: [20]
inactive: all other assays above

Cc1cc(C)c(C2=C(OC(=O)CC(C)(C)C)C3(CCCC3)OC2=O)c(C)c1
active: [1] 127 µM | [6] 170 µM | [9] 104 µM | [13] 145 µM | [14] 189 µM | [16] 160 µM
not listed: [17] | [20]
inactive: all other assays above

CC(C)(C)C(O)C(Oc1ccc(-c2ccccc2)cc1)n1cncn1 (stereo not drawn)
active: [6] 59.6 µM | [8] 0.672 µM | [16] 41.6 µM | [17] 44 µM | [18] 1.78 µM
inactive: all other assays above

CC(C)(C)C(=O)CCl
active: [4] 62.4 µM | [6] 157 µM | [16] 21.6 µM
inactive: all other assays above

NNc1ccccc1
active: [16] 47.1 µM | [18] 36.6 µM
not listed: [2] | [3] | [17]
inactive: all other assays above

CCC1CCC(=O)O1 (stereo not drawn)
not listed: [15] | [17] | [18]
inactive: all other assays above

O=[N+]([O-])c1cc([N+](=O)[O-])c2ccccc2c1
active: [16] 3.1 µM | [18] 9.2 µM
not listed: [1] | [10] | [19]
inactive: all other assays above
